Luc counter: Kinase-Glo luciferase inhibition (counter-screen); AID 1379; Q27757; Kinase-Glo luciferase, ATP luminescence, 8 min; Potency, µM (doses to about 38.3 µM), inactives show at the top dose activity change, negative = inhibition, most hits filed as inhibitors; hit rate 0.28% among 200,000; further: nearly all actives have a fitted effect of over 60% in size
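Inhibition of Kinase-Glo luciferase light generation was assessed at 10 uM ATP in pH 7.2 imidazole buffer, with luminescence measured after eight minutes at ambient temperature.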
Gal4-VP16 FLuc: Gal4-VP16 reporter inhibition counter-screen; Potency, µM (top dose mostly 53.6 µM), for the others: at the highest dose activity, negative = inhibition, actives largely listed as inhibitors; Drosophila S2 Gal4-VP16 UAS-luciferase, luminescence, 20 h; hit rate 3.5% among 310,000;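 further: Gal4-VP16 expression switched on by copper sulfate through the metallothionein promoter; nearly all actives have a fitted effect of over 50% in size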
RORgamma inh: blocks mouse ROR gamma transcriptional activity; P51450; Drosophila S2 Gal4-RORgamma UAS-luciferase reporter, 20 h; Potency, µM (doses to about 53.6 µM), without a hit: at the top dose activity change, negative = inhibition, usual class: inhibitors; hit rate 5.4% among 310,000; further: nearly all actives have a fitted effect of over 60% in size
Target sequence (P51450 whole entry, looked up, the tested form may be a part): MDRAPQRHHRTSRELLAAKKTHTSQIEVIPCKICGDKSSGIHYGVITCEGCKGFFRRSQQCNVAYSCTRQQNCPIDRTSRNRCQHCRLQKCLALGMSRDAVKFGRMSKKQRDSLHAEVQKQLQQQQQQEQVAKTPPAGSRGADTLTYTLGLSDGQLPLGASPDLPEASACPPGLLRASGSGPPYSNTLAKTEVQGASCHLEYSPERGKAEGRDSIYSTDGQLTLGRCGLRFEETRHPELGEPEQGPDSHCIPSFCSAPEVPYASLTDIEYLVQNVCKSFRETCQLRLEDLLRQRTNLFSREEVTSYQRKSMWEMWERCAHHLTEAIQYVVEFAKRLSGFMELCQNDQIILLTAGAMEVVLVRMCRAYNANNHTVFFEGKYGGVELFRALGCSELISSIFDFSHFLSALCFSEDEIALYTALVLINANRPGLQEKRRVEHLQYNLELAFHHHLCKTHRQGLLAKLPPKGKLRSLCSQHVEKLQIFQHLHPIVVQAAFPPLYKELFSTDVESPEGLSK
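Compounds are pin-transferred onto Drosophila Schneider cells expressing a copper-inducible Gal4–ROR gamma transactivation domain fusion. After 1 hr, copper sulfate is added to 700 uM final; luciferase is read 20 hr later.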
Starred values were filed as active, the others as inactive; [ ] = dose if it differs, or a comment. Shown are actives, neighbours in structure and some others; about 6.4% of the full set was active somewhere. The call rests on the fitted dose curve; in most records, active means well fitted curve in the direction sought with a large enough effect; inconclusive means small, poorly fitted or top-dose-only effect, or another doubt; inactive means no such curve, though single readings can be large; an effect the other way counts as inactive or inconclusive. On the % scale 0 is the no-effect control and ±100 the full control effect; potency means the concentration at half of the fitted maximal effect.

What do the screens show for `O=[N+]([O-])c1cc(S(=O)(=O)N2CCCCC2)ccc1NCCCN1CCOCC1`?
Luc counter: 0%; Gal4-VP16 FLuc: 5%; RORgamma inh: -6%

What do the screens show for `CN(C(=O)CSc1ncnc2sccc12)c1c(N)n(Cc2ccccc2)c(=O)[nH]c1=O`?
Gal4-VP16 FLuc: -1%; RORgamma inh: 5%

How did CCc1ccc(-c2cn3nc(-c4ccccc4)cnc3n2)cc1 do in these assays?
Gal4-VP16 FLuc: -7%; RORgamma inh: -7%

Results for O=C(CCc1ccccn1)N1CCCC(N2CCN(c3cccc(C(F)(F)F)c3)CC2)C1 (stereo not given) ?
Gal4-VP16 FLuc: 0%; RORgamma inh: 2%

What do the screens show for `CC(C)(C)NC(=O)/C=C/c1cccs1`?
Luc counter: 0%; Gal4-VP16 FLuc: -11%; RORgamma inh: 11%

What do the screens show for `CCC(C(=O)NCCCN1CCCC1=O)n1c2ccccc2c2nc(=O)cc(C)n21` (stereo not given)?
Gal4-VP16 FLuc: -4%; RORgamma inh: -17%

How did COc1ccc2c(Cl)c(C(=O)N/N=C/c3c(C)[nH]c4ccccc34)sc2c1 do in these assays?
Gal4-VP16 FLuc: -27%; RORgamma inh: -23%

How did Cc1cccc(-c2n[nH]c(=S)n2/N=C/c2ccco2)c1 do in these assays?
Gal4-VP16 FLuc: inconclusive; RORgamma inh: 8.9µM*

How did Cc1cc(C)c(NC(=O)CN(CC(=O)O)CC(=O)O)c(C)c1Br do in these assays?
Gal4-VP16 FLuc: -13%; RORgamma inh: -5%

What do the screens show for `Cc1ccc(-c2cn3nc(C)c(C)nc3n2)cc1`?
Luc counter: inconclusive; Gal4-VP16 FLuc: 10µM*; RORgamma inh: 7.9µM*

What do the screens show for `O=C(CCCCn1c(=O)[nH]c2ccsc2c1=O)NCc1ccc2c(c1)OCO2`?
Luc counter: 15%; Gal4-VP16 FLuc: 5%; RORgamma inh: 10%

What do the screens show for `COc1cccc2sc(Nc3nnc(-c4cccs4)o3)nc12`?
Luc counter: -6%; Gal4-VP16 FLuc: 2µM*; RORgamma inh: 1.4µM*

Results for CCOc1ccccc1NC(=S)Nn1cnnc1 ?
Gal4-VP16 FLuc: -15%; RORgamma inh: -34%

What do the screens show for `Cc1cc2cc3c(cc2nc1SCc1ccccn1)OCCO3`?
Luc counter: -3%; Gal4-VP16 FLuc: -3%; RORgamma inh: -4%

Results for CCOc1ccccc1/C=N/Nc1cc(C)nc2ccc(C)cc12 ?
Gal4-VP16 FLuc: inconclusive; RORgamma inh: 1%[1.91 µM]

What do the screens show for `CCn1c(-c2cc(-c3ccc(C)c(C)c3)nc3ccccc23)n[nH]c1=S`?
Luc counter: -3%; Gal4-VP16 FLuc: -17%; RORgamma inh: 10µM*

How did CCc1nnc(NC(=O)CSc2nnc(-c3ccco3)n2C)s1 do in these assays?
Luc counter: -2%; Gal4-VP16 FLuc: -5%; RORgamma inh: 3%

How did Cn1cccc1CC(=O)N/N=C/c1cccc2ccccc12 do in these assays?
Luc counter: 2%; Gal4-VP16 FLuc: -2%; RORgamma inh: 16%

How did CC(C)=N/N=C1\NC(=O)C(C)S1 (stereo not given) do in these assays?
Gal4-VP16 FLuc: inconclusive; RORgamma inh: 11µM*

How did Oc1ccccc1/C=N/NC(=S)NC1CC2C=CC1C2 (stereo not given) do in these assays?
Gal4-VP16 FLuc: 5µM*; RORgamma inh: 3.2µM*

How did CCOc1ccc(C(=O)NC(=S)Nc2cccnc2)cc1 do in these assays?
Luc counter: -1%; Gal4-VP16 FLuc: 0%; RORgamma inh: -16%

Results for Cc1ccc(NC(=O)CSc2n[nH]c(-c3ccco3)n2)c(C)c1 ?
Luc counter: 1%; Gal4-VP16 FLuc: 1%; RORgamma inh: 44%

Results for Cn1nc(-c2ccc(N3CCOCC3)c(NS(=O)(=O)c3ccc(Cl)cc3)c2)c2ccccc2c1=O ?
Luc counter: -2%; Gal4-VP16 FLuc: -8%; RORgamma inh: 10µM*

How did Cc1cc(C)n(-c2ccc(NC(=O)C3CCN(Cc4ccccn4)CC3)cc2)n1 do in these assays?
Gal4-VP16 FLuc: -13%; RORgamma inh: -16%

How did Nc1nn2c(C(F)(F)F)cc(=O)[nH]c2c1N=Nc1cccc(F)c1 do in these assays?
Luc counter: -1%; Gal4-VP16 FLuc: -16%; RORgamma inh: 10µM*

What do the screens show for `NS(=O)(=O)c1ccc(NC(=O)COc2cccc3ccccc23)cc1`?
Gal4-VP16 FLuc: -1%; RORgamma inh: 8%

What do the screens show for `O=C(C1CCC(Cn2c(=S)[nH]c3ccccc3c2=O)CC1)N1CCN(c2ccccn2)CC1` (stereo not given)?
Luc counter: 0%; Gal4-VP16 FLuc: inconclusive; RORgamma inh: 5.6µM*

Results for O=C(CSc1ccc2c(c1)OCCO2)Nc1cccnc1 ?
Luc counter: 2%; Gal4-VP16 FLuc: -23%; RORgamma inh: 39%

How did CC1(C)CC(=O)C(N=Nc2ccc3ncsc3c2)=C(O)C1 do in these assays?
Luc counter: -3%; Gal4-VP16 FLuc: -11%; RORgamma inh: -18%

Results for Cc1ccc2nc(NC(=O)c3ccc4c(c3)OCO4)sc2c1 ?
Luc counter: -4%; Gal4-VP16 FLuc: inconclusive; RORgamma inh: 7.9µM*

Results for Cc1cc(N)n(-c2ncnc3scc(-c4ccc(Cl)cc4)c23)n1 ?
Luc counter: -1%; Gal4-VP16 FLuc: -10%; RORgamma inh: -23%

How did COC(=O)CN1C(C)=Nc2ccc(C)cc2C1c1ccccc1 (stereo not given) do in these assays?
Luc counter: -1%; Gal4-VP16 FLuc: -7%; RORgamma inh: 0%

How did Cc1ncc(CO)c(CNc2ccc(Oc3ccccc3)cc2)c1O do in these assays?
Gal4-VP16 FLuc: inconclusive; RORgamma inh: 24%

How did CC1(C)Cc2ccccc2-c2n[nH]c(=S)n21 do in these assays?
Luc counter: 0%; Gal4-VP16 FLuc: 0.89µM*; RORgamma inh: 2.8µM*

How did Cn1c(/C(C#N)=C(\O)c2ccc(Br)s2)nc2ccccc21 do in these assays?
Gal4-VP16 FLuc: inconclusive; RORgamma inh: 3.5µM*

What do the screens show for `Cc1ccc(C(=O)O/N=C(\N)c2ccccn2)c(Cl)c1`?
Gal4-VP16 FLuc: 2.8µM*; RORgamma inh: 0.71µM*

Results for O=C(NNc1ccccc1[N+](=O)[O-])NC1CCCCC1 ?
Luc counter: -1%; Gal4-VP16 FLuc: -2%; RORgamma inh: -74%

What do the screens show for `Cc1ccccc1NC(=S)N1CCN(Cc2ccccc2)CC1`?
Luc counter: -1%; Gal4-VP16 FLuc: inconclusive; RORgamma inh: inconclusive

How did O=C(N/N=C/c1ccco1)c1cccc(S(=O)(=O)Nc2ccccc2Cl)c1 do in these assays?
Luc counter: -1%; Gal4-VP16 FLuc: -12%; RORgamma inh: inconclusive

What do the screens show for `COc1ccc(NC(=O)CC2C(=O)N(c3ccc(F)cc3)C(=S)N2NC(=O)c2ccccc2)cc1` (stereo not given)?
Luc counter: -1%; Gal4-VP16 FLuc: inconclusive; RORgamma inh: 13µM*

Results for COc1cccc(/C=N/N=C(\N)c2nonc2N)c1O ?
Luc counter: -5%; Gal4-VP16 FLuc: 0.63µM*; RORgamma inh: 0.1µM*

How did O=C(NNc1ncccc1Cl)c1c(Cl)cccc1Cl do in these assays?
Luc counter: -1%; Gal4-VP16 FLuc: 14µM*; RORgamma inh: 4µM*

How did CC(=O)Nc1ccc(S(=O)(=O)N2c3ccccc3NC(=O)CC2C)c(Cl)c1 (stereo not given) do in these assays?
Gal4-VP16 FLuc: 6%; RORgamma inh: -3%

From PubChem
